Measured values as given in PubChem BioAssay (NCI).
This is part of a sample that, as a whole, favours compounds with a hit. Of some 83,000 tested, about 20% had one in any assay.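 Activity criterion: percent growth below 10, measured after cells in 96-well plates were exposed to a single compound concentration for 48 hours.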 Activity calls are given as the source filed them.

How the values were obtained:
Test in all cases: NCI-60 one-dose screen, 48 h (100 = growth as untreated, 0 = no growth, -100 = all killed)
Details in all cases: 10 µM unless noted
OVCAR-8 ovarian = tested on: OVCAR-8 ovarian
OVCAR-5 ovarian = tested on: OVCAR-5 ovarian
OVCAR-4 ovarian = tested on: OVCAR-4 ovarian
SK-OV-3 ovarian = tested on: SK-OV-3 ovarian
IGROV1 ovarian = tested on: IGROV1 ovarian
HS 578T breast = tested on: HS 578T breast
NCI/ADR-RES ovarian = tested on: NCI/ADR-RES ovarian
T-47D breast = tested on: T-47D breast
BT-549 breast = tested on: BT-549 breast
MDA-MB-435 melanoma = tested on: MDA-MB-435 melanoma
SW-620 colon = tested on: SW-620 colon
MCF7 breast = tested on: MCF7 breast
HCT-116 colon = tested on: HCT-116 colon
HCC-2998 colon = tested on: HCC-2998 colon
KM12 colon = tested on: KM12 colon
OVCAR-3 ovarian = tested on: OVCAR-3 ovarian

Measured: growth

O=c1[nH]nc(-c2ccc(Br)cc2)c2sc(NC(=S)Nc3ccc(Cl)cc3)nc12
inactive: OVCAR-8 ovarian 95.4% | OVCAR-5 ovarian 97.3% | OVCAR-4 ovarian 91.5% | SK-OV-3 ovarian 96.9% | IGROV1 ovarian 81.1% | NCI/ADR-RES ovarian 80% | T-47D breast 85.9% | BT-549 breast 92.6% | MDA-MB-435 melanoma 104% | SW-620 colon 96.7% | MCF7 breast 79.7% | HCT-116 colon 96.8% | HCC-2998 colon 97.6% | KM12 colon 99.3%
active: HS 578T breast -1.82%

COC(=O)c1ccc2c(c1)NC(=O)[C@@H]1CCCN21
inactive: OVCAR-8 ovarian 97.5% | OVCAR-5 ovarian 112% | OVCAR-4 ovarian 88.4% | SK-OV-3 ovarian 95.2% | IGROV1 ovarian 101% | OVCAR-3 ovarian 102% | HS 578T breast 105% | NCI/ADR-RES ovarian 100% | T-47D breast 86.3% | BT-549 breast 87.2% | MDA-MB-435 melanoma 100% | SW-620 colon 96.8% | MCF7 breast 73.9% | HCT-116 colon 93.8% | HCC-2998 colon 109% | KM12 colon 101%

N#Cc1c(-c2ccc(F)cc2)nc(N/N=C/c2c[nH]c3ccccc23)nc1N1CCOCC1
active: SW-620 colon 7.62%
inactive: OVCAR-8 ovarian 58% | OVCAR-5 ovarian 94.8% | OVCAR-4 ovarian 80.4% | SK-OV-3 ovarian 92.6% | IGROV1 ovarian 65.1% | OVCAR-3 ovarian 65.9% | HS 578T breast 34.4% | NCI/ADR-RES ovarian 61% | T-47D breast 76.4% | BT-549 breast 75.5% | MDA-MB-435 melanoma 77.2% | MCF7 breast 51.5% | HCT-116 colon 44.3% | HCC-2998 colon 59% | KM12 colon 40%

COc1cc(NC(=O)COc2cc(C)nc3ccc(OC)cc23)cc(OC)c1
inactive: OVCAR-8 ovarian 93.6% | OVCAR-5 ovarian 107% | OVCAR-4 ovarian 99% | SK-OV-3 ovarian 96.3% | IGROV1 ovarian 104% | OVCAR-3 ovarian 98.9% | HS 578T breast 95.1% | NCI/ADR-RES ovarian 86.6% | T-47D breast 95.8% | BT-549 breast 85.5% | MDA-MB-435 melanoma 100% | SW-620 colon 99.7% | MCF7 breast 86.8% | HCT-116 colon 90.2% | HCC-2998 colon 101% | KM12 colon 96.8%

CCCn1c2cc(OCc3cn(-c4ccc(Cl)cc4)nn3)ccc2c2ccnc(C)c21
inactive: OVCAR-8 ovarian 49.9% | OVCAR-5 ovarian 78% | OVCAR-4 ovarian 55.5% | SK-OV-3 ovarian 73.9% | IGROV1 ovarian 74% | OVCAR-3 ovarian 59.3% | HS 578T breast 75% | NCI/ADR-RES ovarian 66.3% | T-47D breast 52.2% | BT-549 breast 87.2% | MDA-MB-435 melanoma 101% | SW-620 colon 74.8% | MCF7 breast 73.3% | HCT-116 colon 41.6% | HCC-2998 colon 92.7% | KM12 colon 74.1%

COc1ccc(-c2cc(-c3nnc(SCC(=O)Nc4ccc(/C(C)=N\O)cc4)o3)c3ccccc3n2)cc1
inactive: OVCAR-8 ovarian 105% | OVCAR-5 ovarian 113% | OVCAR-4 ovarian 103% | SK-OV-3 ovarian 111% | IGROV1 ovarian 112% | OVCAR-3 ovarian 98% | HS 578T breast 99.9% | NCI/ADR-RES ovarian 102% | T-47D breast 102% | BT-549 breast 108% | MDA-MB-435 melanoma 110% | SW-620 colon 105% | MCF7 breast 96.1% | HCT-116 colon 107% | HCC-2998 colon 101% | KM12 colon 101%

CCCCC(=O)Nc1c(C(=O)Nc2ccccc2)sc2nc3c(cc12)C(OC(=O)CCCC)CCC3 (stereo not drawn)
inactive: OVCAR-8 ovarian 84.7% | OVCAR-5 ovarian 111% | OVCAR-4 ovarian 36.7% | SK-OV-3 ovarian 108% | IGROV1 ovarian 99.8% | OVCAR-3 ovarian 102% | HS 578T breast 89.5% | NCI/ADR-RES ovarian 79.3% | T-47D breast 79% | BT-549 breast 85.4% | MDA-MB-435 melanoma 108% | SW-620 colon 50.1% | MCF7 breast 82.9% | HCT-116 colon 101% | HCC-2998 colon 101% | KM12 colon 99.9%

COc1ccc2[nH]c(=O)c(/C=C/C(=O)/C=C/c3ccc(O)c(OC)c3)cc2c1
active: OVCAR-8 ovarian 1.42% | IGROV1 ovarian 2.67% | OVCAR-3 ovarian -11.2% | BT-549 breast -22.8% | MDA-MB-435 melanoma -30% | SW-620 colon -24.8% | HCT-116 colon -86.7% | HCC-2998 colon -74% | KM12 colon -45%
inactive: OVCAR-5 ovarian 59.4% | OVCAR-4 ovarian 64.3% | SK-OV-3 ovarian 56.5% | HS 578T breast 25.5% | NCI/ADR-RES ovarian 47.9% | T-47D breast 26% | MCF7 breast 13%

O=C(O)C(C(=O)O)c1cccc2ccccc12
inactive: OVCAR-8 ovarian 101% | OVCAR-5 ovarian 110% | OVCAR-4 ovarian 100% | SK-OV-3 ovarian 101% | IGROV1 ovarian 111% | OVCAR-3 ovarian 112% | HS 578T breast 102% | NCI/ADR-RES ovarian 98.9% | T-47D breast 92.7% | BT-549 breast 102% | MDA-MB-435 melanoma 102% | SW-620 colon 99.1% | MCF7 breast 98.1% | HCT-116 colon 102% | HCC-2998 colon 104% | KM12 colon 109%
